# Measurements reported in PMC11062922 (Nature Chemical Biology, 2023).
# Like-named read-outs stand apart in the source and are kept apart here.
# Experiments:
# ERN1 = settings: read-out: apparent Kd, n = 1
# GAK = settings: read-out: apparent Kd, n = 1
substance,measurement,setting,value
Lestaurtinib,potency estimated from few doses,"ERN1; compound concentrations:100 nM and 1000 nM (sheet 'Lestaurtinib' of Supplementary Table 1),run:Lestaurtinib_02765_R2,Plate:MR026",84.8 nM
same,potency estimated from few doses,"ERN1; compound concentrations:100 nM and 1000 nM (sheet 'Lestaurtinib' of Supplementary Table 1),run:Lestaurtinib_02765_R3,Plate:MR026",113 nM
same,potency estimated from few doses,"ERN1; compound concentrations:100 nM and 1000 nM (sheet 'Lestaurtinib' of Supplementary Table 1),run:Lestaurtinib_02766_R1,Plate:MR027",29.6 nM
same,potency estimated from few doses,"ERN1; compound concentrations:100 nM and 1000 nM (sheet 'Lestaurtinib' of Supplementary Table 1),run:Lestaurtinib_02766_R2,Plate:MR027",54.9 nM
same,potency estimated from few doses,"ERN1; compound concentrations:100 nM and 1000 nM (sheet 'Lestaurtinib' of Supplementary Table 1),run:Lestaurtinib_02766_R3,Plate:MR027",73.5 nM
same,potency estimated from few doses,"ERN1; compound concentrations:100 nM and 1000 nM (sheet 'Lestaurtinib' of Supplementary Table 1),run:Lestaurtinib_02768_R1,Plate:MR028",51.4 nM
same,potency estimated from few doses,"ERN1; compound concentrations:100 nM and 1000 nM (sheet 'Lestaurtinib' of Supplementary Table 1),run:Lestaurtinib_02768_R2,Plate:MR028",55.4 nM
same,potency estimated from few doses,"ERN1; compound concentrations:100 nM and 1000 nM (sheet 'Lestaurtinib' of Supplementary Table 1),run:Lestaurtinib_02795_R2,Plate:MR022",59.6 nM
same,potency estimated from few doses,"ERN1; compound concentrations:100 nM and 1000 nM (sheet 'Lestaurtinib' of Supplementary Table 1),run:Lestaurtinib_02802_R1,Plate:MR029",60.8 nM
same,potency estimated from few doses,"ERN1; compound concentrations:100 nM and 1000 nM (sheet 'Lestaurtinib' of Supplementary Table 1),run:Lestaurtinib_02802_R3,Plate:MR029",176 nM
same,potency estimated from few doses,"ERN1; compound concentrations:100 nM and 1000 nM (sheet 'Lestaurtinib' of Supplementary Table 1),run:Lestaurtinib_02896_R3,Plate:MR030",48.9 nM
same,potency estimated from few doses,"ERN1; compound concentrations:100 nM and 1000 nM (sheet 'Lestaurtinib' of Supplementary Table 1),run:Lestaurtinib_03172_R2,Plate:MR031",68.4 nM
same,potency estimated from few doses,"ERN1; compound concentrations:100 nM and 1000 nM (sheet 'Lestaurtinib' of Supplementary Table 1),run:Lestaurtinib_03172_R3,Plate:MR031",71.8 nM
same,potency estimated from few doses,"GAK; compound concentrations:100 nM and 1000 nM (sheet 'Lestaurtinib' of Supplementary Table 1),run:Lestaurtinib_02339_R1,Plate:MR001",681 nM
same,potency estimated from few doses,"GAK; compound concentrations:100 nM and 1000 nM (sheet 'Lestaurtinib' of Supplementary Table 1),run:Lestaurtinib_02339_R2,Plate:MR001",515 nM
same,potency estimated from few doses,"GAK; compound concentrations:100 nM and 1000 nM (sheet 'Lestaurtinib' of Supplementary Table 1),run:Lestaurtinib_02339_R3,Plate:MR001",744 nM
same,potency estimated from few doses,"GAK; compound concentrations:100 nM and 1000 nM (sheet 'Lestaurtinib' of Supplementary Table 1),run:Lestaurtinib_02364_R2,Plate:MR002",838 nM
same,potency estimated from few doses,"GAK; compound concentrations:100 nM and 1000 nM (sheet 'Lestaurtinib' of Supplementary Table 1),run:Lestaurtinib_02364_R3,Plate:MR002",670 nM
same,potency estimated from few doses,"GAK; compound concentrations:100 nM and 1000 nM (sheet 'Lestaurtinib' of Supplementary Table 1),run:Lestaurtinib_02367_R1,Plate:MR003",703 nM
same,potency estimated from few doses,"GAK; compound concentrations:100 nM and 1000 nM (sheet 'Lestaurtinib' of Supplementary Table 1),run:Lestaurtinib_02367_R2,Plate:MR003",797 nM
same,potency estimated from few doses,"GAK; compound concentrations:100 nM and 1000 nM (sheet 'Lestaurtinib' of Supplementary Table 1),run:Lestaurtinib_02367_R3,Plate:MR003",731 nM
same,potency estimated from few doses,"GAK; compound concentrations:100 nM and 1000 nM (sheet 'Lestaurtinib' of Supplementary Table 1),run:Lestaurtinib_02381_R2,Plate:MR004",635 nM
same,potency estimated from few doses,"GAK; compound concentrations:100 nM and 1000 nM (sheet 'Lestaurtinib' of Supplementary Table 1),run:Lestaurtinib_02407_R1,Plate:MR005",718 nM
same,potency estimated from few doses,"GAK; compound concentrations:100 nM and 1000 nM (sheet 'Lestaurtinib' of Supplementary Table 1),run:Lestaurtinib_02407_R2,Plate:MR005",809 nM
same,potency estimated from few doses,"GAK; compound concentrations:100 nM and 1000 nM (sheet 'Lestaurtinib' of Supplementary Table 1),run:Lestaurtinib_02407_R3,Plate:MR005",702 nM
same,potency estimated from few doses,"GAK; compound concentrations:100 nM and 1000 nM (sheet 'Lestaurtinib' of Supplementary Table 1),run:Lestaurtinib_02422_R1,Plate:MR006",425 nM
same,potency estimated from few doses,"GAK; compound concentrations:100 nM and 1000 nM (sheet 'Lestaurtinib' of Supplementary Table 1),run:Lestaurtinib_02422_R2,Plate:MR006",9.54 nM
same,potency estimated from few doses,"GAK; compound concentrations:100 nM and 1000 nM (sheet 'Lestaurtinib' of Supplementary Table 1),run:Lestaurtinib_02422_R3,Plate:MR006",725 nM
same,potency estimated from few doses,"GAK; compound concentrations:100 nM and 1000 nM (sheet 'Lestaurtinib' of Supplementary Table 1),run:Lestaurtinib_02437_R1,Plate:MR007",654 nM
same,potency estimated from few doses,"GAK; compound concentrations:100 nM and 1000 nM (sheet 'Lestaurtinib' of Supplementary Table 1),run:Lestaurtinib_02437_R2,Plate:MR007",698 nM
same,potency estimated from few doses,"GAK; compound concentrations:100 nM and 1000 nM (sheet 'Lestaurtinib' of Supplementary Table 1),run:Lestaurtinib_02437_R3,Plate:MR007",58.5 nM
same,potency estimated from few doses,"GAK; compound concentrations:100 nM and 1000 nM (sheet 'Lestaurtinib' of Supplementary Table 1),run:Lestaurtinib_02438_R1,Plate:MR008",700 nM
same,potency estimated from few doses,"GAK; compound concentrations:100 nM and 1000 nM (sheet 'Lestaurtinib' of Supplementary Table 1),run:Lestaurtinib_02438_R2,Plate:MR008",667 nM
same,potency estimated from few doses,"GAK; compound concentrations:100 nM and 1000 nM (sheet 'Lestaurtinib' of Supplementary Table 1),run:Lestaurtinib_02438_R3,Plate:MR008",750 nM
same,potency estimated from few doses,"GAK; compound concentrations:100 nM and 1000 nM (sheet 'Lestaurtinib' of Supplementary Table 1),run:Lestaurtinib_02473_R3,Plate:MR010",59.2 nM
same,potency estimated from few doses,"GAK; compound concentrations:100 nM and 1000 nM (sheet 'Lestaurtinib' of Supplementary Table 1),run:Lestaurtinib_02482_R1,Plate:MR011",870 nM
same,potency estimated from few doses,"GAK; compound concentrations:100 nM and 1000 nM (sheet 'Lestaurtinib' of Supplementary Table 1),run:Lestaurtinib_02482_R2,Plate:MR011",804 nM
same,potency estimated from few doses,"GAK; compound concentrations:100 nM and 1000 nM (sheet 'Lestaurtinib' of Supplementary Table 1),run:Lestaurtinib_02482_R3,Plate:MR011",707 nM
same,potency estimated from few doses,"GAK; compound concentrations:100 nM and 1000 nM (sheet 'Lestaurtinib' of Supplementary Table 1),run:Lestaurtinib_02487_R2,Plate:MR012",783 nM
same,potency estimated from few doses,"GAK; compound concentrations:100 nM and 1000 nM (sheet 'Lestaurtinib' of Supplementary Table 1),run:Lestaurtinib_02496_R1,Plate:MR013",552 nM
same,potency estimated from few doses,"GAK; compound concentrations:100 nM and 1000 nM (sheet 'Lestaurtinib' of Supplementary Table 1),run:Lestaurtinib_02496_R2,Plate:MR013",507 nM
same,potency estimated from few doses,"GAK; compound concentrations:100 nM and 1000 nM (sheet 'Lestaurtinib' of Supplementary Table 1),run:Lestaurtinib_02496_R3,Plate:MR013",639 nM
